Screening results as filed in PubChem.
Rab2 wt GTP – changes GTP binding to wildtype dog Rab2A, up or down | AID 760 | GST-Rab2 wt beads, Bodipy-GTP binding, flow cytometry | GTP binding activity, % at 10 µM | P61105 | actives 0.19% (n = 190,000);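 active means GTP binding activity at least 20 points away from 100%, either lowered or raised; inconclusive means signal likely due to the compound's own green fluorescence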
Rab7 wt GTP bind – modulators of GTP binding to dog Rab7 wildtype GTPase; GST-Rab7 beads, fluorescent GTP binding, flow cytometry; actives lie on both sides; untreated = 100%, excess cold GTP = 0%; GTP binding activity (percent of control), % at 10 µM; actives 0.055% (n = 190,000); AID 758;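 active means fluorescent GTP binding to Rab7 beads changed by at least 20 points from the 100% baseline, either direction, mostly lower; inconclusive means compound itself probably fluorescent, or too few beads counted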;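 further: median green fluorescence of bound Bodipy-FL-GTP per Rab7 bead population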
Rac1 wt modul – modulators of human Rac1 wildtype GTP binding | P63000 | GST-Rac1 beads, fluorescent GTP binding, flow cytometry; actives lie on both sides; 0 = cold GTP competed, 100 = untreated | GTP binding activity (% of control), % at 10 µM | actives 0.27% (n = 190,000) | AID 757;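 active means GTP binding activity at least 20 points away from the 100% control level, either lower or higher; inconclusive means compound flagged as likely green fluorescent, judged across all proteins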
HRas wt GTP – human HRas wildtype GTP binding, change in either direction. P01112. GST-Ras wt beads, Bodipy-FL-GTP binding, flow cytometry; actives lie on both sides. GTP binding activity, % at 10 µM. actives 0.14% (n = 190,000). AID 759;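 active means GTP binding activity at least 20% away from the 100% baseline, either lowered as inhibitor or raised as activator; inconclusive means flagged as likely green fluorescent, judged across all proteins in the well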
Target sequence (P01112 whole entry, looked up): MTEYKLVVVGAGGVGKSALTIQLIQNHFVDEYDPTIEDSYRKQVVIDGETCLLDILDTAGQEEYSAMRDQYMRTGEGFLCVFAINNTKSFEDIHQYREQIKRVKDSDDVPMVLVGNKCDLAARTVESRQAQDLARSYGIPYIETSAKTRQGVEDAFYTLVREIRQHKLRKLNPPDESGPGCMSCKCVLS
Rac1 mut GTP – alters GTP binding to activated mutant human Rac1; P63000; GST-Rac1 activated beads, fluorescent GTP binding, flow cytometry; actives lie on both sides; 100% means binding = to untreated wells; percent activity (GTP binding), % at 10 µM; actives 0.11% (n = 190,000); AID 764;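 active means GTP binding at least 20 percentage points away from the 100% baseline, in either direction, so actives lie on both sides; inconclusive means Compound likely fluorescent itself, or too few beads counted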
Cdc42 wt GTP – modulators (inhibitors or activators) of GTP binding to human Cdc42 wildtype. percent activity (GTP binding), % at 10 µM. actives 0.2% (n = 190,000). P60953. GST-Cdc42 beads, Bodipy-GTP binding, flow cytometry; actives lie on both sides;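 active means percent activity GTP binding at least 20 points away from the 100% baseline, either down as inhibitor or up as activator; inconclusive means compound flagged as likely green fluorescent from well-wide comparison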;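 further: median bead fluorescence of bound Bodipy-FL-GTP at 100 nM; below 100% means less GTP binding so inhibitor and above means activator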
Target sequence (P60953 whole entry, looked up): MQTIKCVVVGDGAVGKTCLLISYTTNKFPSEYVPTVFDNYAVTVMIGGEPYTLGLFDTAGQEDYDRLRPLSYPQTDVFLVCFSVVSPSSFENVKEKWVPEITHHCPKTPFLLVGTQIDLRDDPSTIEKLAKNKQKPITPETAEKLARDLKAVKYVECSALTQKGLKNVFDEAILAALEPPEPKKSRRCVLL
Each line names hits and unclear results; the compound was inactive in the other large screens; [ ] = dose if it differs, or a comment. Rows were chosen to be rich in hits. Some 0.4% of all compounds tested hit in one or more screens of this group.

C=CCN1C(=O)/C(=C/C=C2/N(CC)c3ccc(S(=O)(=O)N(C)C)cc3N2CC)SC1=S	HRas wt GTP 79.0
O=C(CCc1nnc(-c2ccc3c(c2)OCO3)o1)N1CCC(c2ccc(F)cc2)C1 (stereo not drawn)	Rac1 mut GTP 79
Cc1sc2nc3ccc(NCc4ccco4)nn3c(=O)c2c1C	Rab2 wt GTP 27.0, Rab7 wt GTP bind 18.0, Rac1 wt modul 22.0, HRas wt GTP 34.0, Rac1 mut GTP 30.0, Cdc42 wt GTP 28.0
Cc1nn(C)cc1CN1CCCC(C(=O)c2ccc(-c3ccccc3)cc2)C1 (stereo not drawn)	none
Clc1cnc(N/N=C/c2ccco2)c(Cl)c1	none
CN1CCc2nc3ccc(Cl)cc3c(-c3ccccc3Cl)c2C1	Cdc42 wt GTP 79
CC(O/N=C/c1ccc(OC(F)F)cc1)C(=O)Nc1cccc(S(=O)(=O)N2CCOCC2)c1 (stereo not drawn)	none
CCN1C(c2ccccc2)=C(c2ccccc2)S/C1=C/C=C1\SC(=S)N(C)C1=O	Rab2 wt GTP 71, Rab7 wt GTP bind 72, Rac1 wt modul 71, HRas wt GTP 66, Rac1 mut GTP 69, Cdc42 wt GTP 67
Nc1[nH]n(-c2ccccc2)c(=O)c1N=Nc1ccc2c(c1)OCCO2	none
O=C(O)c1ccccc1SCc1ccc2c(c1)OCO2	Rab2 wt GTP 127[activator], Rab7 wt GTP bind 121[activator], Rac1 wt modul 135[activator], HRas wt GTP 123[activator], Rac1 mut GTP 127[activator], Cdc42 wt GTP 135[activator]
COc1ccc(N(CC(=O)Nc2cccc(C)c2C)S(=O)(=O)c2c(C)n[nH]c2C)cc1	Rab2 wt GTP 79
CNC(=S)N=Nc1c(O)[nH]c2ccccc12	Rab2 wt GTP 72.0, Rac1 wt modul 69.0, HRas wt GTP 79.0
CCC(=O)c1ccc(OCC(=O)O)c(OC)c1	Rac1 wt modul 122[activator]
O=C(NNC(=O)C1CC(c2cccnc2)=NO1)Nc1ccccc1F (stereo not drawn)	none
O=C(O)CC/C(=C\c1ccc(N2CCCC2)c([N+](=O)[O-])c1)c1nc2ccccc2s1	Rab2 wt GTP 74, HRas wt GTP 79, Rac1 mut GTP 75, Cdc42 wt GTP 75
O=C(CN(C(=O)CCC(=O)Nc1nccs1)C1CCCC1)NCc1ccc2c(c1)OCO2	none
CC(C)CCNC(=O)Cc1ccc(Nc2nc(=S)[nH]c3ccccc23)cc1	Rab2 wt GTP 75, Rac1 wt modul 73, HRas wt GTP 75
CCCCCn1c(SCCc2ccccc2)nc2c1c(=O)[nH]c(=O)n2C	none
CN1/C(=C\C=C(/C#N)C(=O)Nc2ccc(Cl)cc2)C(C)(C)c2ccccc21	Rab2 wt GTP 133[activator]
CCOC(=O)c1cnc(SCc2ccc(C)cc2)nc1N	Rac1 wt modul 120.0[activator]
O=C(Nc1nc(-c2ccc(S(=O)(=O)N3CCCC3)cc2)cs1)c1cccs1	Rab2 wt GTP 70, HRas wt GTP 71, Cdc42 wt GTP 71
O=C(O)c1ccc(Nc2nc(-c3cc4ccccc4oc3=O)cs2)cc1O	Rac1 wt modul 79.0
Cc1ccccc1OCCn1cc(C(=S)N2CCN(C)CC2)c2ccccc21	none
O=C(N/N=C/c1ccc2nccnc2c1)c1cccc([N+](=O)[O-])c1	Rac1 wt modul 77.0
CC(C)NC(=O)C12CC3CC(C1)CC(n1cnc(Cl)n1)(C3)C2	Rac1 wt modul 121[activator]
COCCn1c(N)c(C(=O)Nc2sc3c(c2C(=O)OC)CCCC3)c2nc3ccccc3nc21	Rab2 wt GTP 69.0, Rac1 wt modul 77.0, HRas wt GTP 63.0, Cdc42 wt GTP 63.0
O=C(CCc1nc2ccccc2c(=O)[nH]1)OCC(=O)N1CCc2ccccc21	none
CCCc1cc(NCc2ccccn2)n2c(nc3ccccc32)c1C#N	Rac1 wt modul 75
CCSc1nc2nc(C)cc(C)n2n1	none
O=C(O)C1C2C=CC(C2)C1C(=O)N1CCOCC1 (stereo not drawn)	Rab2 wt GTP 36, Rab7 wt GTP bind 22, Rac1 wt modul 33, HRas wt GTP 43, Rac1 mut GTP 37, Cdc42 wt GTP 39
COc1ccc(/C=N/Nc2ncnc3sc(C)c(C)c23)cc1	none
CCOc1ccc(CCNc2ccc3nnc(-c4ccccc4)n3n2)cc1OCC	Rab2 wt GTP 76, Rac1 wt modul 76, HRas wt GTP 74, Cdc42 wt GTP 79
CCCCNC(=S)NCCN1CCN(C(=S)NCCCC)CC1	none
CC(=O)Nc1ccc(-c2ccc3nnc(C)n3n2)cc1	none
C/C(CC(=O)NC12CC3CC(CC(C3)C1)C2)=N\NC(=O)c1ccc(C)cc1	none
CCOc1cc(/C=C(/C#N)c2nc3ccccc3[nH]2)ccc1OCc1ccc(C(=O)O)o1	Rab2 wt GTP 74.0, HRas wt GTP 76.0, Cdc42 wt GTP 77.0
O=C(O)c1cccnc1SCc1cccc(Cl)c1	Rab2 wt GTP 132[activator], Rab7 wt GTP bind 124[activator], Rac1 wt modul 129[activator], HRas wt GTP 125[activator], Rac1 mut GTP 127[activator], Cdc42 wt GTP 131[activator]
CC1(C)Cc2c(sc3c2C2=NCCN2C=N3)CS1	Rac1 wt modul 123[activator]
Cc1ccc(-c2nnc3c4ccccc4c(C)nn23)cc1NC(=O)CN1CCOCC1	none
COC(=O)c1cc2nc(-c3ccc(OC)c(OC)c3)cc(C(F)(F)F)n2n1	none
Cc1ccc(NC(=S)N=Nc2c(O)[nH]c3ccccc23)cc1	none
S=C1NCCOCCOCCNC(=S)N2CCOCCOCCN1CCOCCOCC2	none
O=C(Nc1ccc(S(=O)(=O)N2CCCC2)cc1)c1cccs1	none
CC(C)Oc1ccc(/C=N/NC(=O)c2ccc(N(Cc3ccccc3)S(C)(=O)=O)cc2)cc1	Rab2 wt GTP 74, Rac1 wt modul 74
COc1ccccc1C(=O)N=Nc1c(O)[nH]c2ccc([N+](=O)[O-])cc12	Rab2 wt GTP 51.0, Rab7 wt GTP bind 66.0, Rac1 wt modul 45.0, HRas wt GTP 53.0, Rac1 mut GTP 66.0, Cdc42 wt GTP 51.0
O=C(/C=C/c1ccccc1)NC(NC(=S)Nc1cccc(O)c1)C(Cl)(Cl)Cl (stereo not drawn)	none
Nc1ccc2c(c1)C(=O)C(=O)c1ccccc1-2	Cdc42 wt GTP 70
Oc1ccc(NC(=S)N=Nc2c(O)[nH]c3ccccc23)cc1	Rab2 wt GTP 75.0, Rac1 wt modul 70.0, HRas wt GTP 77.0, Cdc42 wt GTP 71.0
COc1cc(CN2CCN(C(C)C)C(CCO)C2)ccc1OCc1ccccc1 (stereo not drawn)	none
COc1cccc(/C=C/C(=O)Nc2ccccc2N2CCOCC2)c1	Rab2 wt GTP 51, Rab7 wt GTP bind 23, Rac1 wt modul 48, HRas wt GTP 53, Rac1 mut GTP 50, Cdc42 wt GTP 54
